Test results from the supplement of paper PMC8728848.
The full list was thinned out, with the strongest signals kept by preference.

B1: 7WC (Trifolium repens) (protein)
chain: MGTITSYAVVFDAGSTGSRVHVYHFDQNLDLLHIGKDVEFYNKIQPGLSAYADNPEQAAKSLIPLLEQAENVVPEDFHSKTPIRLGATAGLRLLDGDASERILQAVRDMLNNKSTFNVQPDAVSIIDGTQEGSYLWVTINYVLGNLGKRFTNTVGVIDLGGGSVQMAYAVSKKTARNAPKVTDGEDPYIKKIVLKGKPYDLYVHSYLHFGREASRAEILKVTHGSASPCILAGFDGIYTYSGEEFKASAPTSGANFDKCKKIIQKALKLDYPCPYQNCTFGGIWNGGGGSGQKKLFAASSFFYLPQDVGMVDPNKSNLKLRPVDLENKAKIVCTLNVEDVKSAYPLLEKFNIVPYACMDLIYQYELLVDGFGLDPLQEITAGEKIEYQEALVDAAWALGNAVEAVLLLPKFERLMYFVVEHHHHHH
B2: Siglec 6 (Homo sapiens), O43699 (protein)
chain: MLPLLLPLLWAGALAQERRFQLEGPESLTVQEGLCVLVPCRLPTTLPASYYGYGYWFLEGADVPVATNDPDEEVQEETRGRFHLLWDPRRKNCSLSIRDARRRDNAAYFFRLKSKWMKYGYTSSKLSVRVMALTHRPNISIPGTLESGHPSNLTCSVPWVCEQGTPPIFSWMSAAPTSLGPRTTQSSVLTITPRPQDHSTNLTCQVTFPGAGVTMERTIQLNVSYAPQKVAISIFQGNSAAFKILQNTSSLPVLEGQALRLLCDADGNPPAHLSWFQGFPALNATPISNTGVLELPQVGSAEEGDFTCRAQHPLGSLQISLSLFVHWKPEGRAGGVLGAVWGASITTLVFLCVCFIFRVKTRRKKAAQPVQNTDDVNPVMVSGSRGHQHQFQTGIVSDHPAEAGPISEDEQELHYAVLHFHKVQPQEPKVTDTEYSEIKIHK

Tests used:
Assay in all cases: glycan array binding signal (z-score within array); higher = stronger binding
Details in all cases: glycan notation: IUPAC condensed, linker removed
[1] = target: Fuc(a1-2)Gal(b1-4)[Fuc(a1-3)]GalNAc(b1-3)Gal(b1-4)[Fuc(a1-3)]GlcNAc
How it was run: (§1)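 Glycan array data were curated from 3228 arrays in the Consortium for Functional Glycomics database and kept only where the protein sequence was available. Glycan names were converted to IUPAC-condensed notation, and columns mapping to the same glycan were averaged. The binding signal is a within-array Z-score, averaged across arrays of the same protein sequence at different concentrations or buffers and across linkers. Negative Z-scores can be read as non-binding.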

[2] = target: Fuc(a1-2)Gal(b1-4)[Fuc(a1-3)]GlcNAc
How it was run: as §1

Gal(a1-3)Gal(b1-3)Glc = target: Gal(a1-3)Gal(b1-3)Glc
How it was run: as §1

[3] = target: Gal(b1-3)[Neu5Ac(a2-6)]GalNAc
How it was run: as §1

[4] = target: Gal(b1-4)GlcNAc(b1-3)Gal(b1-4)Glc
How it was run: as §1

Gal4S(b1-4)GlcNAc = target: Gal4S(b1-4)GlcNAc
How it was run: as §1

Glc(a1-4)Glc = target: Glc(a1-4)Glc
How it was run: as §1

[5] = target: GlcNAc(b1-3)Gal(b1-4)GlcNAc(b1-3)Gal(b1-4)GlcNAc
How it was run: as §1

[6] = target: GlcNAc(b1-3)[GlcNAc(b1-6)]GlcNAc
How it was run: as §1

[7] = target: Man(a1-2)Man(a1-2)Man(a1-6)[Man(a1-3)]Man
How it was run: as §1

Man(a1-2)Man(a1-3)Man = target: Man(a1-2)Man(a1-3)Man
How it was run: as §1

[8] = target: Neu5Ac(a2-3)Gal(b1-3)[Fuc(a1-4)]GlcNAc(b1-3)Gal(b1-4)[Fuc(a1-3)]GlcNAc
How it was run: as §1

[9] = target: Neu5Ac(a2-3)Gal(b1-4)GlcNAc6S
How it was run: as §1

[10] = target: Neu5Ac(a2-3)Gal(b1-4)[Fuc(a1-3)]GlcNAc(b1-3)Gal(b1-4)[Fuc(a1-3)]GlcNAc(b1-3)Gal(b1-4)[Fuc(a1-3)]GlcNAc
How it was run: as §1

Neu5Ac(a2-6)GalNAc = target: Neu5Ac(a2-6)GalNAc
How it was run: as §1

[11] = target: Neu5Ac9Ac(a2-6)Gal(b1-4)GlcNAc
How it was run: as §1

[12] = target: Fuc(a1-2)[Gal(a1-4)]Gal(b1-4)GalNAc
How it was run: as §1

Gal(a1-2)Gal = target: Gal(a1-2)Gal
How it was run: as §1

Gal(a1-3)Gal(b1-3)GlcNAc = target: Gal(a1-3)Gal(b1-3)GlcNAc
How it was run: as §1

Gal(a1-4)GlcNAc = target: Gal(a1-4)GlcNAc
How it was run: as §1

[13] = target: Gal(b1-3)[Neu5Ac(a2-6)]GlcNAc
How it was run: as §1

[14] = target: Gal(b1-4)GlcNAc(b1-2)Man(a1-3)[Gal(b1-4)GlcNAc(b1-2)Man(a1-6)]Man(b1-4)GlcNAc(b1-4)GlcNAc
How it was run: as §1

[15] = target: Gal(b1-4)GlcNAc(b1-6)[Gal(b1-3)]GalNAc
How it was run: as §1

Gal3S(b1-4)GlcNAc6S = target: Gal3S(b1-4)GlcNAc6S
How it was run: as §1

Gal3S6S(b1-4)GlcNAc = target: Gal3S6S(b1-4)GlcNAc
How it was run: as §1

Gal3S6S(b1-4)GlcNAc6S = target: Gal3S6S(b1-4)GlcNAc6S
How it was run: as §1

Gal4S6S(b1-4)GlcNAc = target: Gal4S6S(b1-4)GlcNAc
How it was run: as §1

Gal6S(b1-4)Glc = target: Gal6S(b1-4)Glc
How it was run: as §1

[16] = target: Man(a1-2)Man(a1-3)[Man(a1-6)]Man(a1-6)[Man(a1-2)Man(a1-3)]Man(b1-4)GlcNAc(b1-4)GlcNAc
How it was run: as §1

[17] = target: Neu5Ac(a2-3)Gal(b1-3)[Fuc(a1-4)]GlcNAc
How it was run: as §1

Neu5Ac(a2-3)Gal(b1-4)Glc = target: Neu5Ac(a2-3)Gal(b1-4)Glc
How it was run: as §1

[18] = target: Neu5Ac(a2-6)Gal(b1-4)GlcNAc(b1-3)Gal(b1-4)GlcNAc
How it was run: as §1

[19] = target: Neu5Ac(a2-8)Neu5Ac(a2-3)Gal(b1-4)Glc
How it was run: as §1

[20] = target: Neu5Gc(a2-3)Gal(b1-3)GlcNAc
How it was run: as §1

| Binder | glycan array binding signal (z-score) [1] | glycan array binding signal (z-score) [2] | glycan array binding signal (z-score) (Gal(a1-3)Gal(b1-3)Glc) | glycan array binding signal (z-score) [3] | glycan array binding signal (z-score) [4] | glycan array binding signal (z-score) (Gal4S(b1-4)GlcNAc) | glycan array binding signal (z-score) (Glc(a1-4)Glc) | glycan array binding signal (z-score) [5] | glycan array binding signal (z-score) [6] | glycan array binding signal (z-score) [7] | glycan array binding signal (z-score) (Man(a1-2)Man(a1-3)Man) | glycan array binding signal (z-score) [8] | glycan array binding signal (z-score) [9] | glycan array binding signal (z-score) [10] | glycan array binding signal (z-score) (Neu5Ac(a2-6)GalNAc) | glycan array binding signal (z-score) [11] | glycan array binding signal (z-score) [12] | glycan array binding signal (z-score) (Gal(a1-2)Gal) | glycan array binding signal (z-score) (Gal(a1-3)Gal(b1-3)GlcNAc) | glycan array binding signal (z-score) (Gal(a1-4)GlcNAc) | glycan array binding signal (z-score) [13] | glycan array binding signal (z-score) [14] | glycan array binding signal (z-score) [15] | glycan array binding signal (z-score) (Gal3S(b1-4)GlcNAc6S) | glycan array binding signal (z-score) (Gal3S6S(b1-4)GlcNAc) | glycan array binding signal (z-score) (Gal3S6S(b1-4)GlcNAc6S) | glycan array binding signal (z-score) (Gal4S6S(b1-4)GlcNAc) | glycan array binding signal (z-score) (Gal6S(b1-4)Glc) | glycan array binding signal (z-score) [16] | glycan array binding signal (z-score) [17] | glycan array binding signal (z-score) (Neu5Ac(a2-3)Gal(b1-4)Glc) | glycan array binding signal (z-score) [18] | glycan array binding signal (z-score) [19] | glycan array binding signal (z-score) [20] |
| --- | --- | --- | --- | --- | --- | --- | --- | --- | --- | --- | --- | --- | --- | --- | --- | --- | --- | --- | --- | --- | --- | --- | --- | --- | --- | --- | --- | --- | --- | --- | --- | --- | --- | --- |
| B1 | -0.347 | -0.391 | -0.298 | -0.464 | -0.215 | -0.335 | 2.65 | -0.327 | 0.685 | 9.79 | -0.261 | 4.17 | -0.474 | 2.57 | -0.153 | -0.491 | – | – | – | – | – | – | – | – | – | – | – | – | – | – | – | – | – | – |
| B2 | – | -0.259 | – | – | – | – | – | – | – | – | – | – | – | – | – | -0.211 | 1.21 | -0.328 | -0.366 | -0.074 | -0.381 | -0.29 | -0.521 | 3.66 | 5.12 | 6.44 | 3 | 0.086 | -0.209 | -0.566 | -0.332 | -0.476 | -0.16 | -0.386 |
